# The other results are listed elsewhere or left out. The true hit rate is not given.
# B1: VH:VL chains; a variant is named by its letters at X, in order (parent)
# chain 1: QVQLVQSGAEVKKPGASVKVSCKASGYTFTDYXMHWVRQAPGQGLEWMGXVNPNXXXTTYNQKFEGRVTMTTDTSTSTAYMELRSLRSDDTAVYYCARXNXLDXWGQGTTVTVSS
# chain 2: DIQMTQSPSSLSASVGDRVTITCSVSSSVSSIYLHWYQQKPGKAPKLLIYSTSNLASGVPSRFSGSGSGTDFTLTISSLQPEDFATYYCQVYSGYPLTFGGGTKVEIK
# Variants of: B1
# Assay: yeast display scFab, FACS + sequencing
# Details: with MET
# How it was run: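 Heavy-chain CDR mutant scFab yeast surface library, enriched by two magnetic rounds on HGFR-Fc-coated Protein A beads and then by FACS. Cells were labelled with 1 nM HGFR-Fc in PBSB with 1% milk and anti-Myc for 3 h at room temperature, and the top 50% antigen-positive cells were gated. Round-3 sorted and input populations were deep sequenced in two replicates. Antigen binding call: positive if a sequence occurred in both antigen-positive samples, negative if it occurred only in input.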
row,Variant,antigen binding call
1,DAGGASGV,no binding
2,VRGTDAGV,no binding
3,VERASAVV,no binding
4,VRRRGAVV,binds
5,VRRRGAGV,binds
6,VRGTDAVV,no binding
7,SGRGNSGV,no binding
8,DARADSGV,no binding
9,AARADDGV,no binding
10,YRAKGSGV,binds
11,YGAKGDGV,no binding
12,YRTRDSGV,binds
13,YRTKGSGV,binds
14,YRAKGAGV,binds
15,DTGTGASD,no binding
16,VAGGDAGV,no binding
17,AREEGFSV,no binding
18,DRAGDDVV,no binding
19,YRAKGAVV,binds
20,YRAGDAVV,binds
21,ARAGDAVV,no binding
22,AARADSSA,no binding

row,Variant,antigen binding call
1,VGGGADVA,no binding
2,YTGTSDAV,no binding
3,YTKTGDAV,binds
4,YTERGDAV,no binding
5,VTKTGDVA,no binding
6,VTKTGDAV,binds
7,VTAGSDAV,no binding
8,VTKTGAAA,binds
9,VTGTGDAV,no binding
10,VTTKSAAA,no binding
11,DKEGGYSV,no binding
12,DAKEGSLD,no binding
13,SAAGADWS,no binding
14,YRTADVGV,no binding
15,YRTAGSGV,binds
16,YRTAGAGV,binds
17,FAGGGDLV,no binding
18,VKERGSVD,binds
19,VEGGGSVD,no binding
20,VKGKDSGD,no binding
21,VTGTGSGD,no binding
22,FKARGSVD,binds

row,Variant,antigen binding call
1,FTETGSVD,no binding
2,VKARGSVD,binds
3,VEEEGSVD,no binding
4,VKAAGSVD,no binding
5,VKARGSGD,binds
6,VTGTGYVF,no binding
7,FRGKGASS,binds
8,FRGKGAAS,binds
9,FRGKGAGY,binds
10,YRGKGAAS,binds
11,VTGEDDGD,no binding
12,DAKENAGD,no binding
13,VAKEGAWV,no binding
14,VEARNAGA,no binding
15,DEGGTDVA,no binding
16,SAEATDLY,no binding
17,FAKAGFVA,no binding
18,FRGKGAGS,binds
19,YRGKGAVS,binds
20,FRGKGAVS,binds
21,YRRRGALF,binds
22,YRRRGSLF,binds

row,Variant,antigen binding call
1,YKEGDSGV chain 1 R87K,no binding
2,YKGRGSLA,binds
3,YAGRGDLA,no binding
4,YKGGDDLA,no binding
5,SKERGDVA,no binding
6,STGRAALA,no binding
7,FKEGGSAA,no binding
8,YKGRGALA,binds
9,SKGRGALA,binds
10,FKGRGSLA,binds
11,VEEEGDWD,no binding
12,SKGRSDGA,no binding
13,FKRAGSLA,binds
14,DKEEDSLA,no binding
15,SKGRSSLA,binds
16,VKGRSDSA,no binding
17,YGKGGDLA,no binding
18,YKKGGSLA,binds
19,VGGTSDWA,no binding
20,SRTGSDVD,no binding
21,SRGRGSVD,binds
22,SRGRGAVD,binds

row,Variant,antigen binding call
1,SRGRGYGD,no binding
2,SGGKNSVD,no binding
3,SGEGGAAV,no binding
4,VRGRGALF,binds
5,YRGRGALF,binds
6,YRGRGVLF,binds
7,VRGRGVSY,no binding
8,AARADDWV,no binding
9,FTEEGDGA,no binding
10,DAGEAFSF,no binding
11,AGGGNDGV,no binding
12,FRGRSSAF,binds
13,FRGRGSAF,binds
14,YEERSDAF,no binding
15,SAEGDAAD,no binding
16,DAARGAAA,no binding
17,SRARGAGA,binds
18,SRARGAAA,binds
19,SGEGGAGA,no binding
20,ARAASAGA,no binding
21,SRGRGFAA,no binding
